# Source: PubChem BioAssay (NCI)
# Compounds without any hit were thinned out: in the full panel of roughly 79,000, 15% have a hit. Activity calls are given as the source filed them. Rule as the data show it: active = growth inhibition above about 70%; inactive = the rest.
# Experiment: NCI Yeast Anticancer Drug Screen. Data for the bub3 strain (AID 167)
# Details: S. cerevisiae bub3 mutant strain, at 50.0 µM, stronger effect = higher value
# In short: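 In this screen, a yeast mutant lacking normal mitotic checkpoint function is challenged with compound. Relative growth versus vehicle gives the inhibition value.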
row,SMILES,growth inhibition
1,CC(=O)OCC(OC(C)=O)C1OC(OCc2ccccc2)C(OC(C)=O)C(OC(C)=O)C1OC(C)=O (stereo not given),-3% (inactive)
2,NC(=O)C(=Cn1c(=S)[nH]c2ccccc21)C(N)=O,-1.8% (inactive)
3,Cc1ccc(S(=O)(=O)N(CC(O)c2ccccc2)CC(O)c2ccccc2)cc1 (stereo not given),3.95% (inactive)
4,CC(C)=C1CCC/C1=N\Nc1ccc([N+](=O)[O-])cc1[N+](=O)[O-],4.6% (inactive)
5,O=C(CCC(=O)Nc1ccc(Cl)c(Cl)c1)CC(=O)c1ccc2ccccc2c1,2.2% (inactive)

# Experiment: NCI Yeast Anticancer Drug Screen. Data for the mlh1 rad18 strain (AID 175)
# Details: S. cerevisiae mlh1 rad18 strain growth inhibition; at 50.0 µM; stronger effect = higher value
# In short: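 Genetically defined yeast (DNA repair-deficient) exposed to compounds; growth inhibition determined relative to vehicle.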
row,SMILES,growth inhibition
1,Nc1nc(Cc2ccccc2)nc2[nH]ncc12,-1.6% (inactive)
2,O=S(=O)(O)C(Nc1ccc(Cl)cc1)c1ccccc1 (stereo not given),10.3% (inactive)
3,CC(=O)OC1C=CCC2C(=O)C3=C(C(=O)c4ccccc4C3=O)C(=O)C12 (stereo not given),33.2% (inactive)
4,O=C(Cl)CN1C(=O)c2ccccc2C1=O,-0.25% (inactive)
5,Cc1cc(=O)[nH]c(NN)n1,2.15% (inactive)
6,O=C1CCCC/C1=C\c1ccc([N+](=O)[O-])cc1,40.4% (inactive)
7,CCN(CC)c1cccc(C(=O)OCCNCC(C)C)c1,10.8% (inactive)
8,COC(=O)CCC(C)C1CCC2C3CCC4CC5CCC4(C)C3(O5)C(Br)C(Br)C12C (stereo not given),-4.8% (inactive)
9,Fc1cccc(C2SCc3nc4cc5ccccc5cc4n32)c1 (stereo not given),-9.65% (inactive)
10,O=c1[nH][nH]c(=O)c2c1ncn2Cc1ccccc1,-25.5% (inactive)
11,CC(=O)OCC1OC(n2nc(C#N)c(C#N)n2)C(OC(C)=O)C1OC(C)=O (stereo not given),1.15% (inactive)
12,c1ccc2c[n+]3cc4ccccc4cc3cc2c1,56.1% (inactive)
13,O=[N+]([O-])c1ccc(C=Nc2ccc3c(c2)Cc2ccccc2-3)cc1,1.25% (inactive)
14,CCOC(=O)c1ncn2c1[nH]c(=O)c1ccccc12,-10.6% (inactive)
15,CCCc1ccc(N=Nc2ccc(C(=O)O)cc2)cc1,0.7% (inactive)
16,COC(=O)NN=C1C(C)(C)C(=NNC(=O)OC)C1(C)C,-5.4% (inactive)
17,CCCCCCCCCC/C=C/c1c(C)[nH]c2ccccc2c1=O,-11.1% (inactive)
18,CC1(O)CC2C=CC1CC2 (stereo not given),13.8% (inactive)
19,O=C(O)c1ccc(C(=O)c2ccc(C(=O)c3ccc(C(=O)O)cc3)cc2)cc1,-14.8% (inactive)
20,NC1=NC=NCN1c1ccc(N)cc1,5.7% (inactive)

row,SMILES,growth inhibition
1,CC1(C)CC2=C(Sc3ccccc3N2)C(=O)C1C(=O)C(=O)Nc1cccc([N+](=O)[O-])c1 (stereo not given),1.1% (inactive)
2,COC(=O)c1ccccc1CC1Cc2cc3c(cc2C1)CCC3,5.45% (inactive)
3,Nc1ccn(C2OC(CCl)C(O)C2O)c(=O)n1 (stereo not given),-36.1% (inactive)
4,Cn1c2nc(-[n+]3ccc(N4CCOCC4)cc3)nc-2c([O-])n(C)c1=O,-11.7% (inactive)
5,Nc1ncc2c(n1)SCC2,-19.6% (inactive)
6,CC1C(c2ccccc2)=C(c2ccccc2)C(c2ccccc2)=C(c2ccccc2)C1c1ccccc1 (stereo not given),-10.7% (inactive)
7,COC(=O)c1ccc(N(C)CC/C(CNc2nc(N)[nH]c(=O)c2[N+](=O)[O-])=N\NC(N)=O)cc1,-4.15% (inactive)
8,O=C1c2ccccc2C(=O)N1/N=C/c1ccc([N+](=O)[O-])cc1,-22.5% (inactive)
9,O=C(NCC1CC1)c1ccccc1NC(=O)c1cc2ccccc2oc1=O,19.8% (inactive)
10,CN(C)CCC(C(=O)C(C)(C)C)c1ccccn1 (stereo not given),-0.6% (inactive)
11,C=CCO[Si](C=C)(OCC=C)OCC=C,-3.95% (inactive)
12,Cc1ccc2c(c1)nc(-c1ccccn1)n2CCc1ccncc1,53.8% (inactive)
13,CN(C)CC1CCC/C(=C\c2ccccc2)C1=O (stereo not given),16.7% (inactive)
14,N#CC1=C(N)C(c2ccccc2)(c2ccccc2)CC1,35.7% (inactive)
15,CCOC(=O)/C=C\C(=O)O.[Mn],-33.5% (inactive)
16,CC(=O)OCC(OC(C)=O)C1OC(OCc2ccccc2)C(OC(C)=O)C(OC(C)=O)C1OC(C)=O (stereo not given),-5.85% (inactive)
17,NC(=O)C(=Cn1c(=S)[nH]c2ccccc21)C(N)=O,-28.2% (inactive)
18,Cc1ccc(S(=O)(=O)N(CC(O)c2ccccc2)CC(O)c2ccccc2)cc1 (stereo not given),-8% (inactive)
19,CC(C)=C1CCC/C1=N\Nc1ccc([N+](=O)[O-])cc1[N+](=O)[O-],-8.75% (inactive)
20,O=C(CCC(=O)Nc1ccc(Cl)c(Cl)c1)CC(=O)c1ccc2ccccc2c1,-12.1% (inactive)
